Screen size: about 5,500 compounds; about 2,000 (36%) were called active. Roughly 18% stayed inconclusive and do not appear here. Cut-off read from the data, not from the text of the source: active = normalized growth mostly below about 0.91 (no sharp cut-off); inconclusive = no clear call, values can overlap the other calls; inactive = mostly above about 0.92. This is one part of the list.
Experiment: chemical genetic growth profiling, strain panel (AID 1159580);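 note: tested at 20 µM; growth read once vehicle control cultures reached saturation at 30 °C; 1 = growth at the plate median or of vehicle wells; lower values mean less growth of the strain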
Details: growth OD

Measured: normalized growth

C=C[C@](C)(O)CCC=C(C)C
inactive: S. cerevisiae deletion strains, locus YBR021W, strain FUR4, hits give low values 1.01 | S. cerevisiae deletion strains, locus YBR229C, strain ROT2, hits give low values 1 | S. cerevisiae deletion strains, locus YCL029C, strain bik1, hits give low values 1.02 | S. cerevisiae deletion strains, locus YDL035C, strain GPR1, hits give low values 1.04 | S. cerevisiae deletion strains, locus YDL074C, strain BRE1, hits give low values 1.06 | S. cerevisiae deletion strains, locus YDL101C, strain DUN1, hits give low values 1.01 | S. cerevisiae deletion strains, locus YDL134C, strain PPH21, hits give low values 1 | S. cerevisiae deletion strains, locus YDL185W, strain tfp1, hits give low values 1.02 | S. cerevisiae deletion strains, locus YDL192W, strain arf1, hits give low values 1.01 | S. cerevisiae deletion strains, locus YDR101C, strain arx1, hits give low values 1.04 | S. cerevisiae deletion strains, locus YDR162C, strain NBP2, hits give low values 1 | S. cerevisiae deletion strains, locus YDR318W, strain mcm21, hits give low values 0.986 | S. cerevisiae deletion strains, locus YDR388W, hits give low values 1.01 | S. cerevisiae deletion strains, locus YDR502C, strain sam2, hits give low values 0.999 | S. cerevisiae deletion strains, locus YEL061C, strain CIN8, hits give low values 1 | S. cerevisiae deletion strains, locus YER110C, hits give low values 1.01 | S. cerevisiae deletion strains, locus YER155C, strain BEM2, hits give low values 1.01 | S. cerevisiae deletion strains, locus YER167W, strain BCK2, hits give low values 1.01 | S. cerevisiae deletion strains, locus YGL078C, strain dbp3, hits give low values 1.02 | S. cerevisiae deletion strains, locus YGL086W, strain mad1, hits give low values 1.05 | S. cerevisiae deletion strains, locus YGL248W, strain PDE1, hits give low values 0.995 | S. cerevisiae deletion strains, locus YGR135W, strain pre9, hits give low values 1.01 | S. cerevisiae deletion strains, locus YGR252W, strain gcn5, hits give low values 0.977 | S. cerevisiae deletion strains, locus YHR030C, strain SLT2, hits give low values 1.01 | S. cerevisiae deletion strains, locus YHR079C, strain IRE1 (second series), hits give low values 1.01 | S. cerevisiae deletion strains, locus YHR094C, strain hxt1, hits give low values 1.01 | S. cerevisiae deletion strains, locus YHR129C, strain ARP1, hits give low values 1.02 | S. cerevisiae deletion strains, locus YHR200W, strain rpn10, hits give low values 1.01 | S. cerevisiae deletion strains, locus YIL066C, strain RNR3, hits give low values 1.01 | S. cerevisiae deletion strains, locus YIL073C, strain SPO22, hits give low values 1.03 | S. cerevisiae deletion strains, locus YIL125W, strain kgd1, hits give low values 1.02 | S. cerevisiae deletion strains, locus YIR030C, strain dcg1, hits give low values 0.998 | S. cerevisiae deletion strains, locus YJL095W, strain BCK1, hits give low values 0.988 | S. cerevisiae deletion strains, locus YJL134W, strain LCB3, hits give low values 0.999 | S. cerevisiae deletion strains, locus YJL168C, strain set2, hits give low values 1.01 | S. cerevisiae deletion strains, locus YJL187C, strain SWE1 (second series), hits give low values 1 | S. cerevisiae deletion strains, locus YJR043C, strain POL32, hits give low values 1.04 | S. cerevisiae deletion strains, locus YJR075W, strain HOC1, hits give low values 1 | S. cerevisiae deletion strains, locus YKL009W, strain mrt4, hits give low values 1.05 | S. cerevisiae deletion strains, locus YKL068W, hits give low values 1 | S. cerevisiae deletion strains, locus YKL085W, strain MDH1 (second series), hits give low values 0.995 | S. cerevisiae deletion strains, locus YKL085W, strain MDH1, hits give low values 0.995 | S. cerevisiae deletion strains, locus YKL190W, strain CNB1, hits give low values 1 | S. cerevisiae deletion strains, locus YKR001C, strain vps1, hits give low values 1.06 | S. cerevisiae deletion strains, locus YLR039C, strain RIC1, hits give low values 1.03 | S. cerevisiae deletion strains, locus YLR058C, strain SHM2, hits give low values 0.997 | S. cerevisiae deletion strains, locus YLR102C, strain apc9, hits give low values 1.01 | S. cerevisiae deletion strains, locus YLR262C, strain YPT6, hits give low values 1.01 | S. cerevisiae deletion strains, locus YLR268W, strain sec22, hits give low values 1.06 | S. cerevisiae deletion strains, locus YLR330W, strain CHS5, hits give low values 1.02 | S. cerevisiae deletion strains, locus YLR342W, strain FKS1 (second series), hits give low values 1.05 | S. cerevisiae deletion strains, locus YLR371W, strain rom2, hits give low values 1.02 | S. cerevisiae deletion strains, locus YLR418C, strain cdc73, hits give low values 0.984 | S. cerevisiae deletion strains, locus YML016C, strain PPZ1, hits give low values 1.01 | S. cerevisiae deletion strains, locus YML032C, strain rad52, hits give low values 0.973 | S. cerevisiae deletion strains, locus YML124C, strain tub3, hits give low values 0.999 | S. cerevisiae deletion strains, locus YMR078C, strain ctf18, hits give low values 1.01 | S. cerevisiae deletion strains, locus YMR223W, strain ubp8, hits give low values 0.994 | S. cerevisiae deletion strains, locus YMR307W, strain GAS1, hits give low values 1.03 | S. cerevisiae deletion strains, locus YNL067W, strain RPL9B, hits give low values 1.01 | S. cerevisiae deletion strains, locus YNL233W, strain BNI4, hits give low values 1 | S. cerevisiae deletion strains, locus YNL250W, strain rad50, hits give low values 1.02 | S. cerevisiae deletion strains, locus YNL271C, strain bni1, hits give low values 1.01 | S. cerevisiae deletion strains, locus YNL298W, strain CLA4, hits give low values 1.02 | S. cerevisiae deletion strains, locus YNL307C, strain MCK1, hits give low values 1.03 | S. cerevisiae deletion strains, locus YNL322C, strain KRE1, hits give low values 1 | S. cerevisiae deletion strains, locus YNR052C, strain pop2, hits give low values 0.997 | S. cerevisiae deletion strains, locus YOL006C, strain TOP1, hits give low values 1.1 | S. cerevisiae deletion strains, locus YOL012C, strain htz1 1.44 | S. cerevisiae deletion strains, locus YOL147C, strain pex11, hits give low values 1 | S. cerevisiae deletion strains, locus YOR061W, strain CKA2, hits give low values 1 | S. cerevisiae deletion strains, locus YOR069W, strain VPS5, hits give low values 1.01 | S. cerevisiae deletion strains, locus YOR136W, strain idh2, hits give low values 1.01 | S. cerevisiae deletion strains, locus YOR144C, strain elg1, hits give low values 1.01 | S. cerevisiae deletion strains, locus YOR184W, strain ser1, hits give low values 1.05 | S. cerevisiae deletion strains, locus YOR316C, strain cot1, hits give low values 1.01 | S. cerevisiae deletion strains, locus YPL241C, strain CIN2, hits give low values 0.998 | S. cerevisiae deletion strains, locus YPR119W, strain clb2, hits give low values 1 | S. cerevisiae deletion strains, locus YPR141C, strain kar3, hits give low values 1 | S. cerevisiae deletion strains, locus YPR163C, strain tif3, hits give low values 1 | S. cerevisiae deletion strains, locus YPR167C, strain met16, hits give low values 0.999 | S. cerevisiae deletion strains, strain wtn01, hits give low values 1.07 | S. cerevisiae strains, strain wild type, hits give low values 1.01
